Source: PubChem BioAssay
Shown are actives, neighbours in structure and some others; about 3.1% of the full set was active somewhere.
CSC inhib – cancer stem cell inhibition; AID 2717; actives 1.1% (n = 300,000); inhibition, % at 7.5 µM; cancer stem cell-like cells viability, luminescence; in the data active means inhibition above about 75%; tested in HMLE shEcad cells
PP5 primary – inhibitors of human protein phosphatase 5 (PP5); inhibition, % at 6.7 µM; P53041; actives 0.18% (n = 320,000); purified PP5c, OMFP substrate fluorescence;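 active means inhibition above the campaign's mean inhibition across all tested compounds plus 3 SD, cut at about 9.5% in these data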;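 further: 0% = DMSO only and 100% = 100 µM cantharidin control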
Target sequence (P53041 whole entry, looked up): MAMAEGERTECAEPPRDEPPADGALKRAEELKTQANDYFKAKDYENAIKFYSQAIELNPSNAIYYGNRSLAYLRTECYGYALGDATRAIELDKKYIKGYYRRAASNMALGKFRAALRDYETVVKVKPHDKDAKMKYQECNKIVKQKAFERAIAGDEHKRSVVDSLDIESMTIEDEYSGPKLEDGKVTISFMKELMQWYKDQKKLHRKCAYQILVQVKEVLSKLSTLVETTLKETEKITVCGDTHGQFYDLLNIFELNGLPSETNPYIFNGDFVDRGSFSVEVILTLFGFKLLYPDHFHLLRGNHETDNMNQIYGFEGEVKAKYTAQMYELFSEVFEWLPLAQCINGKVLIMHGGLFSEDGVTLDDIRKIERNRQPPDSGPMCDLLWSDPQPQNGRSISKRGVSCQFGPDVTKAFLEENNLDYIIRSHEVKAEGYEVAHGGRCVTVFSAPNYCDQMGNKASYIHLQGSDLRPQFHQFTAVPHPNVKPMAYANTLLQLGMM
Beta apoptosis – blocks beta cell apoptosis; protection from apoptosis, % (no concentration beside the values); actives 0.8% (n = 300,000); INS-1E cytokine-induced death, ATP luminescence, 48 h; percent of positive-control rescue, neutral wells zero;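 active means Every replicate reaches about 75%, or at least half do and their mean reaches it too, limit read from the data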;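 further: 0% = cytokine-treated negative control wells and 100% = positive control rescue; higher means more ATP so stronger rescue from cytokine killing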
SKKanGAS inh – inhibitors of SKKanGAS S. pyogenes growth in kanamycin (SK-promoter or general growth effect); BacTiter-Glo, 6 h; inhibition, % at 7.5 µM; actives 1.3% (n = 300,000); AID 1662;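 active means mean replicate score, as percent of positive control median, at least 50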;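 further: strain carries kanamycin resistance gene driven by streptokinase promoter and grows in 40 µg/ml kanamycin; loss of luminescence reflects streptokinase promoter inhibition or plain growth inhibition; 0% = median of DMSO wells and 100% = positive control at its reference dose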
PP1 inh – blocks human PP1-alpha phosphatase, a PP5 counter-screen. inhibition, % at 6.7 µM. P62136. purified PP1alpha, OMFP fluorescence. actives 0.9% (n = 320,000). AID 2235;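 active means inhibition above the mean inhibition of all tested compounds plus 3 SD, computed separately for each screening campaign, cut at about 15% in these data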
PP1 confirm – confirmation of human PP1 phosphatase inhibitors | shares compounds with PP1 inh | inhibition, % at 6.7 µM | AID 2358 | actives 52% (n = 1,900) | purified PP1alpha, OMFP substrate fluorescence;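 active means mean PP1 inhibition above a set limit taken from the earlier primary screen, cut at about 15% in these data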
PP5 inh counter – PP5 phosphatase inhibition, counter-screen for PP1 inhibitors; shares compounds with PP1 inh; purified PP5c, OMFP fluorescence; inhibition, % at 6.7 µM; AID 2360; actives 4% (n = 1,900);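 active means mean PP5 inhibition over triplicate wells above about 9.5% taken from the earlier PP1 screen, limit read from the data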
The depositor's hits bear a star; . = no result given.

SMILES	CSC inhib	PP5 primary	Beta apoptosis	SKKanGAS inh	PP1 inh	PP1 confirm	PP5 inh counter
CCC(=O)N1N=C(c2c(-c3ccccc3)c3cc(Cl)ccc3[nH]c2=O)CC1c1ccco1 (stereo not given)	.	-0.6	-8.8	3.8	27.1*	10.1	-1.2
Cc1sc2nc(CN3CCCC3)nc(N3CCN(S(=O)(=O)c4cccs4)CC3)c2c1C	-10.6	1.2	-0.5	-5.4	27.2*	12.6	-0.2
O=C(NCCC(=O)N1CCc2ccccc21)c1ccco1	-2.1	0.4	-5.7	0.8	-2.1	.	.
CCCCN(C)CC(O)Cn1cc(/C=C/C(=O)c2cccs2)c2ccccc21 (stereo not given)	22.1	-2.4	4.6	-2.4	-4.5	.	.
CC(=O)Cc1nsc(NC(=O)c2ccc(-c3cccc(Cl)c3)o2)n1	66.4	3.1	2.5	24.8	28.6*	-0.3	-1.9
CSc1nc(N(C)CCO)c2sc3nc(-c4ccco4)c4c(c3c2n1)CCC4	15.9	-0.9	1.9	5.1	30.1*	31.0*	-1.5
CCC(CC)c1nnc(NC(=O)c2ccc(S(=O)(=O)N3CCc4ccccc4C3)cc2)s1	-1.1	-0.7	5.2	19.8	-1.8	.	.
Cn1ccc(C(=O)Nc2ccc(Br)cc2Br)n1	17.5	2.2	-9.1	-11.5	-1.3	.	.
COc1cccc(OCc2cc(C(=O)N(C)CCOc3ccc(C)cc3)no2)c1	.	4.6	.	-7.5	3.0	.	.
O=C(COc1ccc(F)cc1)Nc1nc(-c2ccccn2)cs1	16.8	4.9	1.8	68.8*	26.7*	34.7*	-3.0
COc1ccc(COC[C@H](C)[C@H](O)[C@@H](C)[C@H]2OC(=O)[C@@H]2C)cc1	-17.4	3.0	-8.1	5.0	-1.1	.	.
COc1ccc(-c2cc(=O)oc3c(C)c(OCC(=O)N[C@@H](Cc4ccc(O)cc4)C(=O)O)ccc23)cc1	-3.9	-0.2	-0.1	4.4	-5.1	.	.
CC(=O)Nc1cccc(NC(=O)CSc2ncc(C(=O)Nc3ccc(F)cc3)c(=O)n2C)c1	22.8	0.8	-0.5	23.8	33.6*	1.9	1.9
NNC(=O)Cn1c(SCc2ccccc2)nc2ccccc21	0.4	-0.3	-2.7	5.8	17.6*	-1.4	-0.3
CC(=O)OCCN1C(=O)c2ccc(-c3nc4ccccc4c(=O)o3)cc2C1=O	-5.5	1.5	-4.0	-7.8	-3.1	.	.
CCCOc1ccc(/C(O)=C2\C(=O)C(=O)N(c3ccccn3)C2c2ccccc2F)cc1C (stereo not given)	-12.6	0.7	-10.5	46.5	23.6*	26.3*	0.2
O=C(NCc1nnnn1-c1ccc(F)c(F)c1)c1ccc(S(=O)(=O)N2CCOCC2)cc1	9.0	1.1	3.5	-8.4	-5.5	.	.
CCOc1cccc2c1OC(c1cc(OC)c(OC)c(OC)c1)N1N=C(c3ccc(C)o3)CC21 (stereo not given)	7.0	3.5	-2.0	-2.6	9.4	.	.
COc1ccc(Br)cc1S(=O)(=O)NCCCN1CCOCC1	-4.8	-0.9	-8.4	-12.3	-3.6	.	.
Cc1n[nH]c(=O)c2c(NC(=O)CSc3nn(-c4ccccc4)c(=S)s3)oc(C)c12	7.2	-2.4	-3.1	2.0	-2.4	.	.
Cc1cc(C(=O)OCC(=O)N(C)c2ccccc2)c(C)o1	-7.9	.	-0.3	.	.	.	.
COc1ccccc1-c1cc2nc(C)cc(C)n2n1	-7.4	3.8	7.4	-5.7	3.1	.	.
O=C(NC1CCCC1)c1nc2c(nnn2Cc2ccccc2Cl)c(=O)[nH]1	-9.8	-0.7	0.9	19.9	13.3	.	.
CCOc1ccc(N2CSC3=C(C#N)C(c4ccco4)CC(=O)N3C2)cc1 (stereo not given)	-2.7	4.3	-1.3	8.0	30.6*	13.4	13.0*
CCCCCCCCC[n+]1cccc2c3ccccc3ccc21	57.6	-4.5	111.1*	12.1	19.2*	-10.7	-2.3
SMILES	CSC inhib	PP5 primary	Beta apoptosis	SKKanGAS inh	PP1 inh	PP1 confirm	PP5 inh counter
CCCCN(C)C(=O)c1nc2ccccn2c1CN1CCN(c2cnccn2)CC1	-8.9	1.9	2.7	-0.9	19.2*	-0.7	-1.2
O=[N+]([O-])c1cc(Br)c(O)c(/C=N/Nc2nnnn2-c2cccc3ccccc23)c1	50.7	7.8	.	66.3*	20.7*	23.1*	-3.6
Cc1ccccc1-c1nnc(-c2cccs2)o1	-3.1	-0.2	-3.0	5.0	-0.5	.	.
Cc1ccc(S(=O)(=O)N2CCOCC2)cc1C(=O)Nc1ccc(S(=O)(=O)Nc2nccs2)cc1	-12.7	-0.4	-6.6	5.2	29.8*	-0.2	-2.6
COc1ccc(C2C(C(C)=O)=C(O)C(=O)N2c2ccc(Br)cc2)cc1 (stereo not given)	-11.3	2.8	1.2	-3.8	18.1*	16.8*	-3.0
CC(C)(C)c1ccc(C(=O)NCC(=O)OCC(=O)c2ccc3c(c2)-c2ccccc2C3)cc1	0.8	1.5	0.6	-3.8	19.8*	14.4	-0.2
NC(=O)c1ccsc1NC(=O)COC(=O)c1nc(Cl)ccc1Cl	-14.9	-3.3	-0.4	0.1	45.4*	-0.1	-3.3
O=[N+]([O-])c1cc(/C=N/n2c(-c3ccncc3)n[nH]c2=S)ccc1Cl	.	0.9	-8.3	12.3	25.4*	3.6	-1.9
CCOc1cccc(/C=N/Nc2ccc(S(=O)(=O)N(CC)CC)cn2)c1O	116.6*	-1.3	117.4*	91.0*	30.8*	32.5*	-1.9
COc1ccc(C2C3C=CCC(c4cccc(-c5ccc(C)cc5)c4)C3C(=O)N2Cc2ccccc2)cc1Cl (stereo not given)	1.9	-0.7	-5.4	2.0	17.8*	-0.1	-5.9
CN(C)c1cc[n+](CC[n+]2ccc(N(C)C)cc2)cc1	-10.1	1.4	-9.6	8.3	2.5	.	.
Cc1cc(SCC(=O)N/N=C/c2ccc(O)c(O)c2O)c(C)cc1Br	-18.7	3.4	33.4	69.4*	35.5*	32.7*	-1.3
Cc1nnc(SCC(=O)NCC2CCCO2)n1Cc1ccccc1 (stereo not given)	.	.	1.3	.	.	.	.
COc1ccc(C(=O)c2sc3nc(-c4ccccc4)ccc3c2N)cc1OC	-5.1	0.1	16.6	-2.1	19.7*	13.2	-4.3
COc1cccc(/C=N/NC(=O)C(=O)Nc2ccccc2OC(F)(F)C(F)F)c1O	108.4*	1.9	82.5*	38.2	19.6*	27.1*	-3.3
COc1cc(OC)c(OC)cc1CN1CCN(c2ccccc2OC)CC1	-4.9	0.0	-6.6	0.2	0.3	.	.
COc1ccccc1-c1cc(-c2ccccc2)nc(SC(C(N)=O)c2ccccc2)c1C#N (stereo not given)	12.0	2.1	40.6	3.5	18.9*	26.6*	-6.0
CC(C)(C)OC(=O)N[C@@H](CCCCNC(=O)OCc1ccccc1)c1nnc([C@H](CCCCNC(=O)OCc2ccccc2)NC(=O)OC(C)(C)C)o1	-6.0	4.5	-7.3	17.6	23.3*	12.8	2.5
Cc1ccc(-n2nc(C(=O)O)cc2-c2ccc(Cl)cc2)cc1	-6.2	-1.9	-5.0	-7.3	47.2*	47.2*	3.4
CC1(c2ccccc2)NC(=O)N(CC(=O)Nc2ccc(C(N)=O)cc2)C1=O (stereo not given)	-16.1	2.5	0.4	-1.6	-1.4	.	.
